Screens from PubChem.
TGFb inhibitor: blocks TGF-b signaling. HepG2 CAGA-GFP TGF-b/SMAD3 reporter, GFP fluorescence, 18 h; TGF-beta stimulated, 500 pg/mL final. Potency, µM (highest dose often 46.1 µM), for inactives: top-dose activity, negative = inhibition, most hits filed as inhibitors. 410,000 compounds, 1.2% hits; further: potency means the concentration at half of the fitted maximal effect; on the % scale 0 is the no-effect control and ±100 the full control effect; nearly all actives have a fitted effect of over 65% in size
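Read-out: total well GFP (ex488/em500-530) summed from mean per-cell fluorescence. Cells: HEPG2 CAGA-GFP, 1% FBS DMEM, 18 h at 37 degrees C with 500 pg/mL final TGF-beta. Unstimulated wells served as the full-inhibition control; stimulated DMSO wells = 0%.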
DT40 TDP1 no CPT: qHTS for Inhibitors of human tyrosyl-DNA phosphodiesterase 1 (TDP1): qHTS in cells in absence of CPT; DT40 Tdp1-/- hTDP1 cells, no CPT, ATP luminescence, 48 h; Potency, µM (top dose mostly 46.2 µM), inactives show at the highest dose activity change, negative = growth inhibition, hits mostly inhibitors; 420,000 compounds, 15% hits; AID 686978, 2013; further: potency means the concentration at half of the fitted maximal effect; on the % scale 0 is the no-effect control and ±100 the full control effect; nearly all actives have a fitted effect of over 55% in size
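DT40 Tdp1-/-;hTDP1 cells, no CPT (DMSO vehicle only), 400 cells/well; compounds pin-transferred; ≥48 hr, 37 °C; CellTiter-Glo 30 min RT dark, luminescence read.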
DT40 TDP1 CPT: DT40-hTDP1 cell growth loss with CPT | 420,000 compounds, 12% hits | chicken DT40 Tdp1-/-;hTDP1 cells + 20 nM CPT, ATP luminescence, 48 h | Potency, µM (doses to about 46.2 µM), inactives show at the highest dose activity change, negative = growth inhibition, most hits filed as inhibitors | AID 686979; further: potency means the concentration at half of the fitted maximal effect; on the % scale 0 is the no-effect control and ±100 the full control effect; nearly all actives have a fitted effect of over 55% in size
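Chicken DT40 Tdp1-/- cells stably complemented with human TDP1 were seeded at 400 cells/well in medium containing 20 nM camptothecin, exposed to pin-transferred compounds, and grown at 37 °C for at least 48 hr. Viability was read as ATP luminescence.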
ASM inhibitor: blocks human secretory acid sphingomyelinase. P17405. placental ASM, HMU-PC fluorogenic substrate, 60 min. AID 504937. Potency, µM (top dose mostly 57.5 µM), inactives show at the top dose activity change, negative = inhibition, actives largely listed as inhibitors. 340,000 compounds, 0.006% hits; further: potency means the concentration at half of the fitted maximal effect
Target sequence (P17405 47-631 limits assumed): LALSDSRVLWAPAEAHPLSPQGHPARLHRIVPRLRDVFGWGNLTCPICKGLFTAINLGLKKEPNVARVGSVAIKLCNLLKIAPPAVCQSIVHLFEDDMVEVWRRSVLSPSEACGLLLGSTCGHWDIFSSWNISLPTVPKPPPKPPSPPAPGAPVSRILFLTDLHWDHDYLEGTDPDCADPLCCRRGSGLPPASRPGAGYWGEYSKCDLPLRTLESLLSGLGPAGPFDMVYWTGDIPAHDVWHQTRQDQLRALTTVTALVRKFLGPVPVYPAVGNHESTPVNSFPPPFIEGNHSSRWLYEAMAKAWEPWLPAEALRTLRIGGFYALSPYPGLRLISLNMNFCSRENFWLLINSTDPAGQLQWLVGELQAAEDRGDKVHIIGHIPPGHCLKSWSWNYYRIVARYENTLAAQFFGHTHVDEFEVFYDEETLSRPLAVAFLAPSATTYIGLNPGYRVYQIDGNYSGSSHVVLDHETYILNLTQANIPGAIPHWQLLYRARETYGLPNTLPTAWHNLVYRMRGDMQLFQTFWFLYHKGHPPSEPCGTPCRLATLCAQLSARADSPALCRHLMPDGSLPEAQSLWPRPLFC
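Fluorescence read-out (Ex 386 nm, Em 447 nm) after stopping the reaction at pH 10. Enzyme: ASM from human placenta; substrate HMU-PC0, 9 uM final; 60 min, 37 °C. Compound preincubation 10 min, ambient temperature.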
HepG2 viability: HepG2 cytotoxicity, counter-screen for TGF-b inhibitors | HepG2 CAGA-GFP viability, ATP luminescence, 18 h | 410,000 compounds, 0.76% hits | AID 588856 | Potency, µM (doses to about 46.1 µM), for the others: top-dose activity change, negative = cytotoxicity, actives largely listed as cytotoxic; further: potency means the concentration at half of the fitted maximal effect
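CellTiter-Glo luminescence gave cytotoxicity after 18 hours at 37 degrees C. The cells were HepG2 CAGA-GFP in 1% FBS DMEM, stimulated with 500 pg/mL TGF-beta after compound addition. %Activity was normalised to no-cell wells (complete cell-killing) and DMSO (no toxicity), and curves were fitted and classified.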
IL-1B inflam inh: blocks inflammasome-driven IL-1 beta release. THP-1 LPS/ATP IL-1B secretion, AlphaLISA, 16 h; active compounds read low. activity change, % at 57.5 µM. 360,000 compounds, 4.7% hits; in the data active means activity change below about -50%; inconclusive means mostly about -30% to -49%; further: on the % scale 0 is the no-effect control and ±100 the full control effect
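Secreted IL-1B measured by AlphaLISA bead assay after 16 h compound exposure of THP-1 cells; compounds (final up to 57.5 uM) added 1 h before LPS (250 ng/mL) and ATP (1.25 mM) stimulation; lower signal means less secretion.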
* = called active by the depositor; ? = inconclusive; . = no result shown; ! = repeats disagree; [ ] = dose if it differs, or a comment. A selection: hits, their analogues and other compounds. The true share with any hit is near 19%. Unless noted, the call rests on the fitted dose curve; in most records, active means well fitted curve in the direction sought with a large enough effect; inconclusive means small, poorly fitted or top-dose-only effect, or another doubt; inactive means no such curve, though single readings can be large; an effect the other way counts as inactive or inconclusive.

SMILES | TGFb inhibitor | DT40 TDP1 no CPT | DT40 TDP1 CPT | ASM inhibitor | HepG2 viability | IL-1B inflam inh
C[C@H]1CN([C@@H](C)CO)C(=O)c2cc(NC(=O)Nc3cccc4ccccc34)ccc2O[C@@H]1CN(C)Cc1ccc(-c2ccccc2)cc1 | -15% | 16µM* | 23µM* | ? | -35% | 1
Cc1ccc(S(=O)(=O)NC(=O)NC2CCCC2)cc1 | . | -1% | 5% | . | . | .
OC(c1ccccc1)(c1ccc(Cl)cc1)C1CN2CCC1CC2 (stereo unspecified) | 0% | 18µM* | 16µM* | 2% | -66% | -70*
C[C@@H]1CC[C@H]2[C@@H](C)C(=O)O[C@@H]3O[C@@]4(C)CC[C@@H]1[C@]32OO4 | -12% | 4.1µM* | 0.65µM* | 1% | -9% | 10
COc1ccccc1C1SCC(=O)Nc2c1c(C)nn2-c1cccc(C)c1 (stereo unspecified) | 1% | ? | ? | . | -10% | .
Cc1c(C(=O)Nc2ccccc2Cl)oc2ccc(S(=O)(=O)N3CCCCC3)cc12 | -14% | 16µM* | 21µM* | . | -10% | .
COc1ccc(C(=O)O[C@H]2CC[C@@]3(C)C4CCC5[C@]6(O)C[C@H](O)[C@@]7(O)C(CN8C[C@@H](C)CC[C@H]8[C@@]7(C)O)[C@]6(O)C[C@@]53O[C@@]42O)cc1OC (stereo partly specified) | . | -27%[21.1 µM] | 1%[21.1 µM] | . | . | .
O=C(Cn1cnc2sc3c(c2c1=O)CCCC3)NCCC(=O)N1CCC2(CC1)OCCO2 | 21% | 0% | 3% | 1% | -14% | -5
COc1cccc(C(=O)C2CCCN(Cc3ccc(F)cc3)C2)c1 (stereo unspecified) | 3% | -27% | 8% | 2% | -15% | 0
COC(=O)C1=C(c2ccc(OCc3ccccc3)cc2)C[C@@H]2CC[C@H]1N2C | -6% | 23µM* | 16µM* | . | -30% | -14
Cc1oc(-c2ccccc2)nc1CN1C(=O)C(C)N=C(c2ccccc2F)c2cc(Cl)ccc21 (stereo unspecified) | ? | ? | ? | -6% | 9% | -13
CC(C)OC(=O)OCOP(=O)(CO[C@H](C)Cn1cnc2c(N)ncnc21)OCOC(=O)OC(C)C | . | 11µM*! | 8.4µM*! | . | . | .
Cc1ccc(S(=O)(=O)Nc2ccc3ncccc3c2[N+](=O)[O-])cc1 | 0% | ? | -5% | -2% | 4% | -7
CSc1ccc(C(=O)C2CCCN(CCCn3cccn3)C2)cc1 (stereo unspecified) | -7% | -25% | ? | -3% | 6% | ?
C[N+]1(CC2COC(c3ccccc3)(c3ccccc3)O2)CCCCC1 (stereo unspecified) | . | 19µM* | ? | . | . | .
N#CC1C(C#N)C2CCC1C1C2N1c1ccccc1 (stereo unspecified) | 14% | -4% | -10% | 7% | 1% | 1
CCCCOC1NC(=O)NC(=O)C1(F)C(=O)OCC (stereo unspecified) | 2% | ? | ? | . | 10% | 24
O=C(Nc1ccc(Cl)c(Cl)c1)O/N=C/c1ccncc1 | ? | ? | ? | . | -44% | -94*
CCOC(=O)c1c(/N=C/C2C(=O)NC(=O)NC2=O)sc2c1CCC2 | 10% | 6% | 11% | 0% | 2% | -9
C[C@H](CCC(=O)O)[C@H]1CC[C@H]2[C@H]3C(CC[C@]12C)[C@@]1(C)CC[C@@H](O)C[C@H]1C[C@H]3O (stereo partly specified) | . | -4% | -8% | . | . | .
Cc1ccc(-c2nnc(Nc3ccc(O)cc3)c3ccccc23)cc1S(=O)(=O)N1CCOCC1 | ? | 16µM* | ? | . | -10% | .
CC(=O)[O][Hg][c]1ccccc1 | . | 0.16µM* | 0.16µM* | . | . | .
CC(C)CCCC(C)C1CCC2C3CC(O)[C@@]4(O)CC(O)CC[C@@]4(C)C3CC[C@@]12C (stereo partly specified) | . | 18µM* | ? | . | . | .
CCN(CC)c1ccc(N=Cc2c(O)n(Cc3ccccc3)c(=O)[nH]c2=O)cc1 | 30% | 9.2µM* | 16µM* | -1% | 2% | 25
CCc1ccc(N2C(=O)NC(=O)/C(=C/c3cccn3CCOc3ccc(C(C)CC)cc3)C2=O)cc1 (stereo unspecified) | 9% | 15µM* | ? | 3% | 5% | -28
SMILES | TGFb inhibitor | DT40 TDP1 no CPT | DT40 TDP1 CPT | ASM inhibitor | HepG2 viability | IL-1B inflam inh
COC(=O)C12OCC34C(CC5C(C)=C(O)C(=O)CC5(C)C3C(O)C1O)OC(=O)C(OC(=O)/C=C(\C)C(C)C)C24 (stereo unspecified) | -22% | 0.058µM* | 0.041µM* | 1% | 14% | -98*
CCCc1nc2ccccc2c(=O)n1-c1ccccc1OC | -4% | 21µM* | ? | -3% | -3% | 5
COCC(=O)N1Cc2ccccc2-n2nncc2C1 | -13% | -19% | -4% | 4% | 0% | 15
COc1ccc(N2C(=O)/C(=C/c3ccc(N(C)C)o3)C(=O)NC2=S)cc1 | 32% | -5% | -18% | -6% | 15% | -2
COc1cccc(C(c2nnnn2-c2c(C)cccc2C)N2CCC(n3c(=O)[nH]c4ccccc43)CC2)c1OC (stereo unspecified) | ? | 5.8µM* | 5.8µM* | . | -3% | -84*
O=C1NC(=S)N(c2ccc(F)cc2)C(=O)/C1=C/c1ccccc1O | 1% | -12% | ? | -1% | 0% | 1
CCCCn1c(O)c(/C=C2/C=CC=N2)c(=O)[nH]c1=O | 8% | 4.1µM* | 18µM* | -1% | -9% | -10
COC(=O)C1=C(c2cccc(OCc3ccccc3)c2)C[C@@H]2CC[C@H]1N2C(=O)NCc1ccc(C(C)(C)C)cc1 | -10% | 21µM* | ? | -3% | 0% | -16
Cn1c(=O)oc2cc(S(=O)(=O)N3CCCc4ccccc43)ccc21 | 0% | 5.8µM* | 4.1µM* | 0% | -21% | 52
Cc1ccc2nc(N3CCC(C(=O)N4CCC5(CC4)OCCO5)CC3)sc2c1 | -15% | ? | ? | -2% | -18% | -2
O.O.O.O=C([O-])C(O)C(O)C(=O)[O-].O=C([O-])C(O)C(O)C(=O)[O-].[K+].[K+].[Sb].[Sb] (stereo unspecified) | . | -29% | -9% | . | . | .
